M1 antagonist – blocks the rat M1 muscarinic receptor response to acetylcholine; P08482; CHO-M1 cells, Fluo-4 calcium, ACh EC80 antagonist mode; hits give low values; B-score at 10 µM; 64,000 compounds, 3.4% hits;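 active = calcium fluorescence response, raw or row-and-column corrected B-score, differing from the plate sample mean either way at a set confidence level, mostly lower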
Target sequence (P08482 whole entry, looked up): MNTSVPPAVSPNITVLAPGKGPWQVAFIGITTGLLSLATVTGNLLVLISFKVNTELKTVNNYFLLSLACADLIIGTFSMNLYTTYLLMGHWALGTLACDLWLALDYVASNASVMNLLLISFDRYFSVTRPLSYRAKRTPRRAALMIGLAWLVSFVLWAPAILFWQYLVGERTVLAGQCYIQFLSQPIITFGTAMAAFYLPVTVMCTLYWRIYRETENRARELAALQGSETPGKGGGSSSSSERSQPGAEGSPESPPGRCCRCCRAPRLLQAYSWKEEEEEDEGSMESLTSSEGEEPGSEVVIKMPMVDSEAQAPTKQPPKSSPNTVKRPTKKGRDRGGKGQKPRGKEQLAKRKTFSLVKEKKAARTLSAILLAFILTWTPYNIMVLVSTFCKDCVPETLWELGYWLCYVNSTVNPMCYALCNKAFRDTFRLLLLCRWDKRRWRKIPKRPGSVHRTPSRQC
D1 mod – allosterically modulates the human D1 dopamine receptor; HEK293 D1, CRE-luciferase, dopamine EC30 potentiation; actives deviate in either direction; P21728; B-score at 10 µM; 58,000 compounds, 5.9% hits;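 active = luminescence count or its row- and column-corrected plate score outside the 99.7% band of the plate's sample wells, on either side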
WNV NS2B-NS3 inh – inhibitors of West Nile virus NS2B-NS3 protease; P06935; WNV NS2B-NS3 protease, fluorogenic substrate Ex360/Em465; hits give low values; z-score (test concentration not listed); 65,000 compounds, 0.18% hits; in the data active = z-score below about -3
M1 agonist – agonists of M1 muscarinic receptor | CHO-M1 cells, Fluo-4 calcium fluorescence, agonist mode; hits give high values | B-score at 10 µM | 64,000 compounds, 3% hits | AID 626;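 active = fluorescence rise, raw or as B-score row- and column-corrected plate score, outside the 99.7% band of its plate's samples, either direction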
mHtt clearance – compounds clearing mutant huntingtin protein; HeLa Exon1htt(103Q)mCFP, aggregate imaging; zero = plate's median compound well; inhibition, % at 1.5 µM; 47,000 compounds, 0.42% hits; AID 853;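 active = inhibition of aggregate fluorescence above about 70%, also judged a hit by eye on the cell image, limit read from the data, passing the limit was not always enough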;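 also: cells exposed to compound for three days before fixation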
M1 antag conf – confirmation of rat M1 muscarinic receptor antagonists; CHO-M1 cells, Fluo-4 calcium, ACh EC80 antagonism; hits give low values; calcium response (max-min fluorescence) at 10 µM; 1,700 compounds, 43% hits; shares compounds with M1 antagonist; AID 677;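 active = calcium response below the same-plate mean of wells given acetylcholine alone at its 80%-effect dose, minus 3 SD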
mGluR4 antag – mGluR4 (human) activity, M1 antagonist secondary assay; shares compounds with M1 antagonist; CHO-mGluR4 calcium flux, Fluo-4 fluorescence, glutamate EC80; hits give low values; fluorescence response (max-min) at 10 µM; 1,700 compounds, 0.9% hits; AID 678;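 active = fluorescence response below the plate's average for near-maximal glutamate wells, less 3 SD of those wells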;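 also: raw unnormalized fluorescence span taken in the window right after glutamate addition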
Numbers stand for hits. Shown are actives, neighbours in structure and some others; about 8.9% of the full set was active somewhere.

How did CCC1Oc2ccccc2N(CC(=O)NCCCN2CCN(Cc3ccccc3)CC2)C1=O (stereo not given) do in these assays?
M1 antagonist: inactive; D1 mod: inactive; WNV NS2B-NS3 inh: inactive; M1 agonist: inactive

Results for CCNC(=O)NC(=O)C(C)Sc1ccc2c(c1)OCCO2 (stereo not given) ?
mHtt clearance: inactive

How did N=c1n(CCN2CCCCC2)c2ccccc2n1CC(O)c1cccc(Br)c1 (stereo not given) do in these assays?
M1 antagonist: -4.08; D1 mod: inactive; WNV NS2B-NS3 inh: inactive; M1 agonist: inactive; mHtt clearance: inactive; M1 antag conf: inactive; mGluR4 antag: inactive

What do the screens show for `O=C(NCc1ccncc1)c1cccc(Cn2cc(Br)cn2)c1`?
M1 antagonist: -10; D1 mod: inactive; WNV NS2B-NS3 inh: inactive; M1 agonist: inactive; mHtt clearance: inactive; M1 antag conf: 87.8; mGluR4 antag: inactive

What do the screens show for `CCCc1cc(=O)oc2cc(C)cc(OC(=O)c3ccco3)c12`?
M1 antagonist: -2.92; D1 mod: inactive; WNV NS2B-NS3 inh: inactive; M1 agonist: inactive; mHtt clearance: inactive; M1 antag conf: inactive; mGluR4 antag: inactive

What do the screens show for `CC1CCCC(NC(=O)COC(=O)CCC2CCCC2)C1C` (stereo not given)?
mHtt clearance: inactive

What do the screens show for `CCOC(=O)CC(=O)CSc1ccc2nnc(-c3ccccc3)n2n1`?
M1 antagonist: inactive; D1 mod: inactive; WNV NS2B-NS3 inh: inactive; M1 agonist: inactive; mHtt clearance: inactive

How did O=c1c2c3c(sc2nc2n1CCCCC2)CCCC3 do in these assays?
D1 mod: inactive; WNV NS2B-NS3 inh: inactive

How did Cc1cc(=O)[nH]c(=S)n1-c1ccccc1 do in these assays?
M1 antagonist: -1.24; D1 mod: inactive; WNV NS2B-NS3 inh: inactive; M1 agonist: inactive; M1 antag conf: inactive; mGluR4 antag: inactive

How did CCOC(=O)N1CCN(C(=O)C2CCC(CNS(=O)(=O)c3ccc(Cl)cc3)CC2)CC1 (stereo not given) do in these assays?
M1 antagonist: -2.9; D1 mod: inactive; WNV NS2B-NS3 inh: inactive; M1 agonist: inactive; mHtt clearance: inactive; M1 antag conf: inactive; mGluR4 antag: inactive

Results for Cc1c(NS(=O)(=O)c2ccc3c(c2)c(=O)n(C)c(=O)n3C)c(=O)n(-c2ccccc2)n1C ?
M1 antagonist: inactive; D1 mod: inactive; WNV NS2B-NS3 inh: inactive; M1 agonist: inactive

Results for Cn1c(-c2ccc(F)cc2)cnc1NCc1ccc(F)cc1 ?
mHtt clearance: inactive

How did CCSC1=C(C#N)C2(CCCCC2)C(C#N)=C(N)N1 do in these assays?
M1 antagonist: -2.69; D1 mod: inactive; WNV NS2B-NS3 inh: inactive; M1 agonist: inactive; M1 antag conf: inactive; mGluR4 antag: inactive

What do the screens show for `CCCC(=O)Nc1ccc2oc(-c3cccnc3)nc2c1`?
M1 antagonist: -2.4; D1 mod: inactive; WNV NS2B-NS3 inh: inactive; M1 agonist: inactive; mHtt clearance: inactive; M1 antag conf: inactive; mGluR4 antag: inactive

What do the screens show for `COc1ccc(C(C#N)N2CCCCC2)cc1OC` (stereo not given)?
M1 antagonist: inactive; D1 mod: inactive; WNV NS2B-NS3 inh: inactive; M1 agonist: inactive

What do the screens show for `O=C(c1ccco1)N1CCN(C(=O)c2cnn3c(C(F)(F)F)cc(-c4cccs4)nc23)CC1`?
M1 antagonist: inactive; D1 mod: inactive; WNV NS2B-NS3 inh: inactive; M1 agonist: inactive; mHtt clearance: inactive

What do the screens show for `CCN(CC)c1ccc(C2C(C(=O)OCCOC)=C(C)NC3=C2C(=O)CCC3)cc1` (stereo not given)?
M1 antagonist: -10; WNV NS2B-NS3 inh: inactive; M1 agonist: inactive; mHtt clearance: inactive; M1 antag conf: 222; mGluR4 antag: inactive

Results for O=S(=O)(c1ccc(OCC(O)CN2CCN(c3ccccc3)CC2)cc1)N1CCOCC1 (stereo not given) ?
M1 antagonist: inactive; D1 mod: inactive; WNV NS2B-NS3 inh: inactive; M1 agonist: inactive

Results for c1ccc(-c2c(-c3ccccc3)n(Cc3ccco3)c3ncnc(NCCCn4ccnc4)c23)cc1 ?
mHtt clearance: inactive

How did CCOC(=O)Cc1csc(NC(NC(=O)OCC)(C(=O)OCC)C(F)(F)F)n1 (stereo not given) do in these assays?
mHtt clearance: inactive

Assay outcomes: PubChem, several laboratories
